Results on 30 compounds are retold here after PubChem BioAssay (NCATS).

Several values for one entry are separate records, joined by “and”; a condition that tells them apart may be missing. Equal values may be shown once. Inconclusive results are not listed. Activity calls are given as the source filed them. Unless noted, the call rests on the fitted dose curve; in most records, active means well fitted curve in the direction sought with a large enough effect; inconclusive means small, poorly fitted or top-dose-only effect, or another doubt; inactive means no such curve, though single readings can be large; an effect the other way counts as inactive or inconclusive.

A short description of experiment [1]: qHTS Screen of the MIPE 4.0 Collection Against Ewings Sarcoma (TC32) (AID 1259256). Further: nearly all actives have a fitted effect of over 45% in size. Further: potency means the concentration at half of the fitted maximal effect. The method, boiled down: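 Measured: ATP luminescence (CellTiter-Glo) 10 min after reagent addition, following 48 h drug treatment. Relative luciferase units converted to percent activity, with no-cell wells as full and DMSO wells as zero inhibition.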
For orientation: qHTS replaces the single test concentration by a dilution series.

Experiment [2] in a line: Identifying Small Molecule Inhibitors of Pancreatic Cancer Stem Cells (SN12C, Adherent) (AID 1259358).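 Further: cell survival measured after 48 h of compound exposure.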 Further: potency means the concentration at half of the fitted maximal effect. The method, boiled down:
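After a 4 h attachment period, compounds were pinned into wells and cultures held 48 h under standard incubator conditions. Viability was then measured as CellTiter-Glo luminescence following 10 min at room temperature.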

Experiment [3] can be described thus: Identifying Small Molecule Inhibitors of Pancreatic Cancer Stem Cells (Panc1, Spheroid) (AID 1259359).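 Further: potency means the concentration at half of the fitted maximal effect; compound exposure lasted 48 h before reading.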 The conditions noted are these: Panc1 spheroid cancer stem cell viability. The method, boiled down:
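Adherent (2D) versus sphere (3D) formats; spheres generated 14 d in SCM beforehand. Compound transferred by pin tool after 4 h, 48 h incubation, CellTiter-Glo endpoint.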

The nature of experiment [4]: Identifying Small Molecule Inhibitors of Pancreatic Cancer Stem Cells (A2780, Spheroid) (AID 1259357). Further: potency means the concentration at half of the fitted maximal effect.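 Further: spheroids pre-formed over 14 days in stem cell medium on hydrogel; compound exposure lasted 48 h before the ATP luminescence read.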 The conditions noted are these: Potency: A2780 spheroid viability. An outline of the steps:
(§1)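 Spheroids grown 14 days in stem cell media on nonadherent hydrogel before screening; cells attached 4 h, then compound exposure 48 h at 37C, 5% CO2. CellTiter-Glo luminescence normalized to DMSO (no inhibition) and no-cell wells (full inhibition).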

Experiment [5] in a line: P-glycoprotein substrates identified in KB-8-5-11 adenocarcinoma cell line, qHTS therapeutic library screen (AID 1346987). Further: nearly all actives have a fitted effect of over 65% in size. Further: potency means the concentration at half of the fitted maximal effect. The method, boiled down:
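KB-8-5-11, a colchicine-selected P-gp-overexpressing KB-3-1 subline, was grown without colchicine for the assay. Cells were seeded at 500 cells/well, dosed in concentration-response and incubated 72 h at 37 degree C, 5% CO2. Viability was read by CellTiter-Glo luminescence.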

Experiment [6] can be described thus: Identifying Small Molecule Inhibitors of Pancreatic Cancer Stem Cells (SN12C, Spheroid) (AID 1259360). Further: potency means the concentration at half of the fitted maximal effect. The conditions noted are these: Potency: SN12C spheroid viability. An outline of the steps: as §1
The nature of experiment [7]: P-glycoprotein substrates identified in KB-3-1 adenocarcinoma cell line, qHTS therapeutic library screen (AID 1346986). Further: nearly all actives have a fitted effect of over 60% in size.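 Further: potency means the concentration at half of the fitted maximal effect; potency is for cytotoxicity meaning loss of cell viability.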 The method, boiled down:
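Resistance attributable to P-gp was assessed by comparing AC50 in KB-8-5-11 with parental KB-3-1 and by tariquidar reversal. Cells were exposed 72 h and viability read by CellTiter-Glo.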

Experiment [8] is described as follows: qHTS assay to identify small molecule inhibitors of chordoma cells - UCH-2 (AID 1259356). Further: series mostly up to about 46 µM.
Experiment [9] can be described thus: Natriuretic polypeptide receptor (hNpr1) antagonism - Pilot counterscreen GloSensor control cell line (AID 1347045; calls by dose curve; further: series mostly up to about 38 µM). The method, boiled down: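 HEK293 cGMP GloSensor cells preloaded 2 h with 2% GloSensor reagent, then compound 30 min before baseline luminescence read. Stimulated with 50 uM sodium nitroprusside, 20 min at room temperature, then read again; counterscreen for Npr1 antagonism.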
(In general: Counterscreens check selectivity or assay interference.)

Experiment [10] addresses Atrial natriuretic peptide receptor 2 (Homo sapiens) (UniProt P20594). Put plainly: Natriuretic polypeptide receptor (hNpr2) antagonism - Pilot subtype selectivity assay (AID 1347050; calls by dose curve). An outline of the steps: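 cGMP-sensor HEK293/hNpr2 cells; 2% GloSensor reagent 2 h RT; compounds 30 min; baseline luminescence read; 1 nM hNppC agonist 20 min RT; final luminescence read by CCD camera. Antagonism = reduced post-agonist signal.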

Sequence of Atrial natriuretic peptide receptor 2 (Homo sapiens) (P20594 whole entry, looked up): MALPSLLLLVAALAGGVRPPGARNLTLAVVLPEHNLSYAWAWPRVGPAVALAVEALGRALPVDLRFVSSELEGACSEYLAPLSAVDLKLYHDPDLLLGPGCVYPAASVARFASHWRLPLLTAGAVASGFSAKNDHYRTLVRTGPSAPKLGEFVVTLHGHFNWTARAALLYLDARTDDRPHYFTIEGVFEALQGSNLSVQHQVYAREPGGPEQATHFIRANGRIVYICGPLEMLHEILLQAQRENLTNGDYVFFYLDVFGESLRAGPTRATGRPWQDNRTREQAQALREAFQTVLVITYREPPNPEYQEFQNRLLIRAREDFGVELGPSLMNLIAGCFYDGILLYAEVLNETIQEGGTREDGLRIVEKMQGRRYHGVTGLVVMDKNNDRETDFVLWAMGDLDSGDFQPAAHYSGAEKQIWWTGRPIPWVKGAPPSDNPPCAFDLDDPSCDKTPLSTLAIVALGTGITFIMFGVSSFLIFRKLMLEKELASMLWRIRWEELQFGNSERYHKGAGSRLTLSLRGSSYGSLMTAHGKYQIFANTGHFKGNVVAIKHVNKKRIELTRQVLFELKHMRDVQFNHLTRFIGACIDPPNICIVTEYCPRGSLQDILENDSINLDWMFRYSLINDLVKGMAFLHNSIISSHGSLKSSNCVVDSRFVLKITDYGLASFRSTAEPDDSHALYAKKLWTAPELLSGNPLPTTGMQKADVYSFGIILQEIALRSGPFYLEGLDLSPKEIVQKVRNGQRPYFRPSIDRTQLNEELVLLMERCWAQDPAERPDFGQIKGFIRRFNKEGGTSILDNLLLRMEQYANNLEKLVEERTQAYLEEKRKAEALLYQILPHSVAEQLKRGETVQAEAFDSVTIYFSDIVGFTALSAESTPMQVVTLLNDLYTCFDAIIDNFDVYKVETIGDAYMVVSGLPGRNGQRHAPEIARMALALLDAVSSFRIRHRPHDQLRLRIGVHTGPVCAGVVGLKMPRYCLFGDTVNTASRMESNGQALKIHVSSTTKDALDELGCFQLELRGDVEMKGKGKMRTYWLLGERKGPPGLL

In the case of `c1ccc2c(-c3cnn4cc(-c5ccc(N6CCNCC6)cc5)cnc34)ccnc2c1`, the Potency result in experiment [1] was “inactive”. Further, the Potency in experiment [2] and in [3] was 26.4 µM (active) each time.
For the compound `Cc1ccc(/C=N/NC(=O)c2ccccc2Oc2ccccc2)o1`, the Potency entry in experiment [1] is “inactive”.
Same read-out and setting: the same measure for `CC=CCC(C)C(O)C1C(=O)NC(CC)C(=O)N(C)CC(=O)N(C)C(CC(C)C)C(=O)NC(C(C)C)C(=O)N(C)C(CC(C)C)C(=O)NC(C)C(=O)NC(C)C(=O)N(C)C(CC(C)C)C(=O)N(C)C(CC(C)C)C(=O)N(C)C(C(C)C)C(=O)N1C` (centres undefined): “inactive”.
Turning to `N#C[C@H]1C[C@H]2C[C@@H]2N1C(=O)[C@@H](N)C12CC3CC(CC(O)(C3)C1)C2`, the Potency in experiment [1] was 16.6 µM (active).
For the compound `CCOc1ccc(Nc2nc(-c3c(C)nc4ccccn34)cs2)cc1`, in [1], the Potency entry was “inactive”. Moreover, the Potency was 0.296 µM (active) in experiment [4]; 1 nM (active) and 36.6 nM (active) in [5].
On to `CC=CC[C@@H](C)C(=O)[C@H]1C(=O)N[C@@H](C(C)C)C(=O)N(C)CC(=O)N(C)[C@@H](CC(C)C)C(=O)N[C@@H](C(C)C)C(=O)N(C)[C@@H](CC(C)C)C(=O)N[C@@H](C)C(=O)N[C@H](C)C(=O)N(C)[C@@H](CC(C)C)C(=O)N(C)[C@@H](CC(C)C)C(=O)N(C)[C@@H](C(C)C)C(=O)N1C`, for which the Potency in experiment [1] is 18.7 µM (active).
Same read-out and setting: the same measure for `C=C1C(=O)OC(CCCCCCCC)C1C(=O)O` (centres undefined): 26.4 µM (active); for `CCNc1cc(NC2CCC(O)CC2)nc(Nc2ccc3c(ccn3Cc3ccccc3)c2)n1` (centres undefined): 23.5 µM (active); for `Nc1ncnc2c1nc(Cl)n2[C@@H]1O[C@H](CO)[C@@H](O)[C@@H]1O`: 20.9 µM (active).
Still for that read-out and setting: as for `NC1CCC(Nc2nc(Nc3ccc(C(=O)N4CCCCC4)cc3)c3ncn(-c4cccc(F)c4)c3n2)CC1` (centres undefined), the entry is “inactive”.
Still for that read-out and setting: as for `CC(C)(C)NC(=O)Nc1cccc(Nc2ncc(F)c(NC(C)(C)CO)n2)c1`, the figure is 2.35 µM (active).
Take `O=C(Nc1cc(Cl)cc2c1[nH]c1cnccc12)c1cccnc1`: the Potency in experiment [1] is 26.4 µM (active). In addition, the Potency entry in experiment [6], in experiment [7] and in experiment [5] was “inactive” throughout.
`Cc1nc(N)sc1-c1ccnc(Nc2ccc(N3CCOCC3)cc2)n1`: the Potency in experiment [1] is 16.6 µM (active); in experiment [7] it was 1.46 µM (active); in experiment [5], 5.26 µM (active) and 1.16 µM (active).
As for `CCn1cc(C(=O)O)c(=O)c2ccc(C)nc21`, the Potency entry in experiment [1], in experiment [5] and in [9] was “inactive” in each case. The compound was classed as inactive in [8] and in experiment [10].
As for `Nc1ncnc2c1ncn2[C@@H]1O[C@@H](CO)[C@H](O)[C@H]1O`, the Potency result in [1], in [7] and in [5] was “inactive” each time.
As for `Clc1ccc(CCC(Cn2ccnc2)Sc2c(Cl)cccc2Cl)cc1` (centres undefined), the Potency result in experiment [1] is “inactive”.
The same measure, in the same setting: the same measure for `COc1ccc(-c2cc(=O)c3c(O)cc(O)cc3o2)cc1O`: 14.8 µM (active); for `CO[C@H]1C=CO[C@@]2(C)Oc3c(C)c(O)c4c(O)c(c5c(c4c3C2=O)NC2(CCN(CC(C)C)CC2)N=5)=NC(=O)C(C)=CC=C[C@H](C)[C@H](O)[C@@H](C)[C@@H](O)[C@@H](C)[C@H](OC(C)=O)[C@H]1C`: “inactive”.
As for `O=C(O)c1ccc(-c2cc3cccnc3c(-c3ccc4nonc4c3)n2)cc1`, the Potency in experiment [1] is 26.4 µM (active). The Potency result in [2] and in experiment [6] was “inactive” each time.
As to `CC[C@@]1(O)C[C@H](O[C@H]2C[C@H](N(C)C)[C@H](O[C@H]3C[C@H](O)[C@H](O[C@H]4CCC(=O)[C@H](C)O4)[C@H](C)O3)[C@H](C)O2)c2c(cc3c(c2O)C(=O)c2c(O)cccc2C3=O)[C@@H]1C(=O)OC`, the Potency result in experiment [1] was “inactive”.
As to `CCOC(CN1C(=O)[C@](CC(=O)Nc2ccc(C)cc2)(NC(=O)Nc2ccc(C)cc2)c2ccccc21)OCC`, the Potency result in experiment [1] was “inactive”. Also, the Potency in experiment [4] was 0.0059 µM (active); in experiment [2], 23.5 µM (active); in experiment [6] it was 18.7 µM (active).
For the compound `C[N+](C)(C)CC(=O)O`, the Potency result in experiment [1] is “inactive”.
The same measure, in the same setting: the same measure for `C=C1C(=O)[C@@]23C(CC[C@@H]1[C@H]2O)[C@@]12CO[C@]3(O)[C@@H](O)[C@@H]1C(C)(C)CC[C@@H]2O` (some centres undefined): 5.26 µM (active).
For the compound `O=C(O)CCC1CCC(c2cc(F)ccc2F)(S(=O)(=O)c2ccc(Cl)cc2)CC1` (centres undefined), the figures for the Potency in experiment [1] and in experiment [3] were 11.8 µM (active) and 3.32 µM (active), respectively. For the same compound, the Potency entry in experiment [2], in [7] and in [5] was “inactive” each time.
Turning to `CC[C@H]1OC(=O)[C@H](C)[C@@H](O[C@H]2C[C@@](C)(OC)[C@@H](O)[C@H](C)O2)[C@H](C)[C@@H](O[C@@H]2O[C@H](C)C[C@H](N(C)C)[C@@H]2O)[C@](C)(O)C[C@@H](C)CN(C)[C@H](C)[C@@H](O)[C@]1(C)O`, in experiment [1], the Potency is 13.2 µM (active). Besides, the Potency result in experiment [7] and in experiment [5] was “inactive” throughout.
For `COc1cccc([C@@H](C)NCCCc2ccccc2Cl)c1`, the Potency result in [1], in [7] and in experiment [5] was “inactive” throughout.
As for `CC(C)(C)COc1ccc(-n2cc(C(=O)O)cn2)cc1C#N`, the Potency entry in [1], in experiment [4], in experiment [2], in experiment [6] and in experiment [5] was “inactive” throughout.
Turning to `COc1ccc(-c2coc3cc(O)cc(O)c3c2=O)cc1`, the Potency result in experiment [1], in experiment [7] and in [5] was “inactive” each time.
In the case of `CC(C)(C)C(=O)Oc1ccc2c(c1)nc(NC(=O)c1cccc([N+](=O)[O-])c1)n2CCCO`, the Potency entry in experiment [1], in [4], in experiment [2] and in experiment [6] was “inactive” each time.
Consider `O=c1c(-c2ccc(O)cc2)coc2cc(O[C@@H]3O[C@H](CO)[C@H](O)[C@H](O)[C@H]3O)ccc12`, for which the Potency entry in experiment [1], in experiment [7] and in experiment [5] was “inactive” each time.
